In PubChem BioAssay (NCATS):
Several values for one entry are separate records, joined by “and”; a condition that tells them apart may be missing. Equal entries are not always repeated. Records with an inconclusive call do not appear. A call without a number means that no potency is given here. More than one record can exist for a structure, and the calls need not agree. Values without a mark were called inactive. Activity calls are given as the source filed them. Unless noted, calls come from the whole dose curve; as a rule, active = well fitted curve in the direction sought with a large enough effect; inconclusive = small, poorly fitted or top-dose-only effect, or another doubt; inactive = no such curve, though single readings can be large; an effect the other way counts as inactive or inconclusive.

Experiments:
[1] = A High-Content qHTS Against Drug Library for the Identification of Small Molecules that Inhibit DYT1 Early Onset Primary Dystonia-Associated Cell Pathology (AID 1645839; calls by dose curve; note: series mostly up to about 46 µM)
In short: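 High-content imaging quantified EGFP-TorsinA mislocalization in HEK293-derived cells inducibly expressing DYT1 mutant torsinA, after 48 h exposure to compound given together with tetracycline induction. Cell count served as a toxicity channel alongside %pathology.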

[2] = target: Cytochrome P450 2D6 (Homo sapiens) (UniProt P10635); assay: Cytochrome P450 family 2 subfamily D member 6 (CYP2D6) small molecule antagonists: luciferase biochemical (cell-free) qHTS assay (AID 1645840; active = well fitted curve in the direction sought with a large enough effect in the repeat runs; an effect the other way counts as inactive or inconclusive; note: nearly all actives have a fitted effect of over 55% in size; note: potency is the fitted concentration of half-maximal effect; for activity change, negative = inhibition: series mostly up to about 57 µM)
Cytochrome P450 2D6 (Homo sapiens), sequence (P10635 whole entry, looked up): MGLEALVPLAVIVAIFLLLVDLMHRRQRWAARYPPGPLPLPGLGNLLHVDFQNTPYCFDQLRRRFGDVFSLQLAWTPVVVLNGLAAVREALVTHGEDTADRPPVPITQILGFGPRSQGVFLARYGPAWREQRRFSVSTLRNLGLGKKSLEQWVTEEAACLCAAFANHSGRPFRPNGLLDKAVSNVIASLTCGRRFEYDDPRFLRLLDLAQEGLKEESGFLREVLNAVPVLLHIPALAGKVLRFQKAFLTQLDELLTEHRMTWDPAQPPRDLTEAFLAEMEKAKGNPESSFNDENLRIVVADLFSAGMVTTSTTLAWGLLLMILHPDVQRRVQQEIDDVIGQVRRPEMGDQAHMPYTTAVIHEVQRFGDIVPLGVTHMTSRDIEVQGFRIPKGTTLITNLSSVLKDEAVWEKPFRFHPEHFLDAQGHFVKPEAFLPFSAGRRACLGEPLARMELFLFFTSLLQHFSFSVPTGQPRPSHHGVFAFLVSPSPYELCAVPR
In short: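 P450-Glo CYP2D6 system: proluciferin substrate converted by enzyme to luciferin, read by luminescence proportional to activity. Enzyme-substrate mix with compound 10 min at room temperature, then NADPH regeneration 1 h before detection reagent.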

[3] = target: Cytochrome P450 2C9 (Homo sapiens) (UniProt P11712); assay: Cytochrome P450 family 2 subfamily C member 9 (CYP2C9) small molecule antagonists: luciferase biochemical (cell-free) qHTS assay (AID 1645842; active = well fitted curve in the direction sought with a large enough effect in the repeat runs; an effect the other way counts as inactive or inconclusive; note: nearly all actives have a fitted effect of over 55% in size; note: potency is the fitted concentration of half-maximal effect; for activity change, negative = inhibition: series mostly up to about 57 µM)
Cytochrome P450 2C9 (Homo sapiens), sequence (P11712 whole entry, looked up): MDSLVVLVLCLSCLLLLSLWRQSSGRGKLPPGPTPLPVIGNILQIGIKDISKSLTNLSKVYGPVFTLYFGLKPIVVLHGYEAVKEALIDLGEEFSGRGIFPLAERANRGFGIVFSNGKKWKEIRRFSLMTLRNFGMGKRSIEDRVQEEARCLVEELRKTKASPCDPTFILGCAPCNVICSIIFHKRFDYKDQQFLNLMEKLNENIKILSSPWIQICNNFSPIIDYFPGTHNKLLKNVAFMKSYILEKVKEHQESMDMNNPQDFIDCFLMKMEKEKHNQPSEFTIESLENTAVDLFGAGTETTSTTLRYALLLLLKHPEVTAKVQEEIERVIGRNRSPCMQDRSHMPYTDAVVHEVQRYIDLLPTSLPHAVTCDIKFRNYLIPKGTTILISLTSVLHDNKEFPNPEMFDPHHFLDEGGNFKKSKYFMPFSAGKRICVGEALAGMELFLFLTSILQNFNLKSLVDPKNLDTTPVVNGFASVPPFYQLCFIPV
In short: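 P450-Glo CYP2C9 system: proluciferin substrate with enzyme in mix containing 0.4% BSA, 10 min at room temperature, then NADPH regeneration solution added and incubated 1 h at 37C. Detection reagent stopped reaction; luminescence read after 20 min as RLU.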

[4] = Primary qHTS for inhibitors of nuclear receptor binding SET domain protein 2 (NSD2) in an isogenic RCH-ACV NSD2 p.E1099K mutant (9B) (AID 1645876); note: nearly all actives have a fitted effect of over 70% in size; note: potency is the fitted concentration of half-maximal effect
[5] = Primary qHTS for inhibitors of nuclear receptor binding SET domain protein 2 (NSD2) in an RCH-ACV wild type WT cells (2C) (AID 1645877); note: nearly all actives have a fitted effect of over 70% in size; note: potency is the fitted concentration of half-maximal effect
[6] = Primary qHTS for small molecule stabilizers of the endoplasmic reticulum resident proteome: Secreted ER Calcium Modulated Protein (SERCaMP) assay (AID 1508630)
In short: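 The SH-SY5Y reporter protocol was run at 3 concentrations up to 38.3 uM (primary) or 11 concentrations (follow-up): 16 h compound, 100 nM thapsigargin for 4 h, then extracellular luciferase luminescence.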

[7] = target: Rap guanine nucleotide exchange factor 3 (Homo sapiens) (UniProt O95398); assay: Confirmatory qHTS for agonist of cAMP-regulated guanine nucleotide exchange factor 3 (EPAC1) (AID 1645881);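 note: EPAC1 catalysed release of BODIPY-GDP from Rap1B seen as fluorescence loss; nearly all actives have a fitted effect of over 75% in size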
Rap guanine nucleotide exchange factor 3 (Homo sapiens), sequence (O95398 whole entry, looked up): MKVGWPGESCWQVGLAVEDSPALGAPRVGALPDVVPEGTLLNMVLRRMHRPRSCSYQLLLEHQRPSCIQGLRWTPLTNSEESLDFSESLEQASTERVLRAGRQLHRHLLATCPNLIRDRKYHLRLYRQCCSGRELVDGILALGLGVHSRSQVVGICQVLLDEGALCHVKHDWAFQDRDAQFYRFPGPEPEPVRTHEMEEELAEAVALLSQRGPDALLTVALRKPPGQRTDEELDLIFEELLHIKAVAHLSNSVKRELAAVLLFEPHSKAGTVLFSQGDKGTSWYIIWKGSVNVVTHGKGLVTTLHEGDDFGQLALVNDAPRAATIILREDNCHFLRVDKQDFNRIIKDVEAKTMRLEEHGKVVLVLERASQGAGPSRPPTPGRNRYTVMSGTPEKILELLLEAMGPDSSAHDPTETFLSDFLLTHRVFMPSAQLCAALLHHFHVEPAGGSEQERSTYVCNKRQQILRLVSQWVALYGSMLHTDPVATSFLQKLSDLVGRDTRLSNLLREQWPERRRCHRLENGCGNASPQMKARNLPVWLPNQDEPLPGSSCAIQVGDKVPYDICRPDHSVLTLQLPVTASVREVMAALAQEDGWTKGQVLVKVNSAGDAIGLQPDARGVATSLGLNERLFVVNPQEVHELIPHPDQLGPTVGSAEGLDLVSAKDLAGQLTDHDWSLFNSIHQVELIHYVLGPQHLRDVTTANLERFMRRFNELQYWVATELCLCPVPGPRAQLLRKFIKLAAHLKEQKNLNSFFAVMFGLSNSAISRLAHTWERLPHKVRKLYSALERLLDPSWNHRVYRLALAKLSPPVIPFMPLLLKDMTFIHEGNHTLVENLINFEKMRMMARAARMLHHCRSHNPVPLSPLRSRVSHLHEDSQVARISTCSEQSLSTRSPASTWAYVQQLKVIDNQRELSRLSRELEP

[8] = target: Rap guanine nucleotide exchange factor 4 (Homo sapiens) (UniProt Q8WZA2); assay: Confirmatory qHTS for agonist of cAMP-regulated guanine nucleotide exchange factor 4 (EPAC2) (AID 1645884);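 note: nucleotide exchange releases bodipy-GDP from Rap1 and this lowers its fluorescence; nearly all actives have a fitted effect of over 65% in size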
Rap guanine nucleotide exchange factor 4 (Homo sapiens), sequence (Q8WZA2 whole entry, looked up): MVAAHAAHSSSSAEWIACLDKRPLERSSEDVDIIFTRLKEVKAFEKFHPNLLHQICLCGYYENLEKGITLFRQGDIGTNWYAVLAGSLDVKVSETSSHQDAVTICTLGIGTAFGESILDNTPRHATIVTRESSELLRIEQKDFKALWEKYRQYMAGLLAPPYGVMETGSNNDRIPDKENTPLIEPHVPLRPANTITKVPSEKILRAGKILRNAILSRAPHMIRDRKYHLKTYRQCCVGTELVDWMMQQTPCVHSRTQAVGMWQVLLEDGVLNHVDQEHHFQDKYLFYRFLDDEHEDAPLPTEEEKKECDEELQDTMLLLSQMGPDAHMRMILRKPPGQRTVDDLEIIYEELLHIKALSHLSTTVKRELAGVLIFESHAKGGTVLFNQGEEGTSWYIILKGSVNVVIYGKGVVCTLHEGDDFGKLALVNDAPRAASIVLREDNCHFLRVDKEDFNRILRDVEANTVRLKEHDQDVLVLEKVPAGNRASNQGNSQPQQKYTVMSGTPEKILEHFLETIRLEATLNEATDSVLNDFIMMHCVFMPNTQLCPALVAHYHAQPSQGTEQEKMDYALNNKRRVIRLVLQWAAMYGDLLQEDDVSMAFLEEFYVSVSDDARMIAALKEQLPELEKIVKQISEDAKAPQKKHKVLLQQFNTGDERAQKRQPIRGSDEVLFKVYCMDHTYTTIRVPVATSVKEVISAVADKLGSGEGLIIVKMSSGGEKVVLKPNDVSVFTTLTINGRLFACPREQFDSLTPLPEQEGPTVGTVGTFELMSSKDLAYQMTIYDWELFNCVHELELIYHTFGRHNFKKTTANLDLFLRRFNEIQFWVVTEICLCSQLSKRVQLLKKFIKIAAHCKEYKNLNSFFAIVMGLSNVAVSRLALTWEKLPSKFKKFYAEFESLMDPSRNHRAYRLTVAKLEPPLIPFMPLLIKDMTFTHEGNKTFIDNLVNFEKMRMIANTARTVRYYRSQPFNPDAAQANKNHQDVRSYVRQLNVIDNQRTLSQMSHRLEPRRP

[9] = target: Rap guanine nucleotide exchange factor 4 (Homo sapiens) (UniProt Q8WZA2); assay: Confirmatory qHTS for antagonist of cAMP-regulated guanine nucleotide exchange factor 4 (EPAC2) (AID 1645885); note: nearly all actives have a fitted effect of over 25% in size; note: potency is the fitted concentration of half-maximal effect
[10] = target: Cytochrome P450 3A4 (Homo sapiens) (UniProt P08684); assay: Cytochrome P450 family 3 subfamily A member 4 (CYP3A4) small molecule antagonists: luciferase qHTS assay (AID 1645841; active = well fitted curve in the direction sought with a large enough effect in the repeat runs; an effect the other way counts as inactive or inconclusive; note: nearly all actives have a fitted effect of over 45% in size)
Cytochrome P450 3A4 (Homo sapiens), sequence (P08684 whole entry, looked up): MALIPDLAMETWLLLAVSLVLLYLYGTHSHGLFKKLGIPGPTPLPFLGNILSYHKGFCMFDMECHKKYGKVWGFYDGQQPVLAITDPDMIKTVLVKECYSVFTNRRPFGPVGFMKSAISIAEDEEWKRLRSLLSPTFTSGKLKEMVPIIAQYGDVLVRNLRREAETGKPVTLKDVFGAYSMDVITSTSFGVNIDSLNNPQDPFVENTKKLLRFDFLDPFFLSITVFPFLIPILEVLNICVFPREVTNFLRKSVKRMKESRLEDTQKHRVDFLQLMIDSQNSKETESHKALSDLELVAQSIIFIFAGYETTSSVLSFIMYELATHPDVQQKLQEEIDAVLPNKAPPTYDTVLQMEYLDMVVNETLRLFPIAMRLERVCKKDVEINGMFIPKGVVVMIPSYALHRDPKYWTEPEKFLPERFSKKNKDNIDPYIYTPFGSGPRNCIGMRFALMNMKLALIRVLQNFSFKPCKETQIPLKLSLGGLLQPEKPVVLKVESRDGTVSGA
In short: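 Luminescent CYP3A4 activity readout: compounds plus enzyme-substrate mix 10 min at room temperature, reaction started with NADPH regenerating system for 1 h, stopped with detection reagent, read after 20 min. Ketoconazole served as control.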

[11] = target: Rap guanine nucleotide exchange factor 3 (Homo sapiens) (UniProt O95398); assay: Confirmatory qHTS for antagonist of cAMP-regulated guanine nucleotide exchange factor 3 (EPAC1) (AID 1645880); note: potency is the fitted concentration of half-maximal effect; nearly all actives have a fitted effect of over 55% in size
In short: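 Released BODIPY-GDP fluoresces less than Rap1-bound BODIPY-GDP; the signal is followed at 480/540 nm at 5-min intervals over 30 min, after 5 min at room temperature. Reactions contain 100 nM EPAC1, 250 nM RAP1B-BODIPY-GDP and 50 uM GDP; results are normalized to ATA and DMSO.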

[12] = target: Rap guanine nucleotide exchange factor 3 (Homo sapiens) (UniProt O95398); assay: Counterscreen qHTS for antagonist of cAMP-regulated guanine nucleotide exchange factor 3 (EPAC1) (AID 1645888)
In short: (§1)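 Rap1B-BODIPY-GDP 250 nM + GDP 50 uM; cpds 7-pt, final 9.74 nM–152 uM (activator mode) or from 7.32 nM upwards (inhibitor mode); RT; FI 480/540 nm at 5 and 30 min, then ± cAMP, reread.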

[13] = target: Rap guanine nucleotide exchange factor 3 (Homo sapiens) (UniProt O95398); assay: Counterscreen qHTS for agonist of cAMP-regulated guanine nucleotide exchange factor 3 (EPAC1) (AID 1645889); note: nearly all actives have a fitted effect of over 40% in size
In short: as §1

[14] = NCATS anti-infectives library activity on HEK293 viability as a counter-qHTS vs the C. elegans viability qHTS (AID 1745854)
In short: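 CellTiter-Glo luminescence, read on a CCD imager, scored viability of HEK293 cells after 24 hr compound exposure at 37C. Library tested in several concentrations, 1:5 steps, up to 41.7 uM; digitonin served as control.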

SMILES: CC(=O)Oc1ccc(C)cc1
- Potency [1]: inactive
- Potency [2]: inactive
- Potency [3]: inactive
- Potency [4]: inactive
- Potency [5]: inactive

SMILES: C/C=C/c1ccc(O)c(OC)c1
- Potency [1]: inactive
- Potency [2]: inactive
- Potency [3]: 2.19 µM (active)

SMILES: N[C@H](C(=O)O)[C@@H](O)c1ccc(O)c(O)c1
- Potency [1]: inactive
- Potency [2]: inactive
- Potency [3]: inactive
- Potency [4]: inactive

SMILES: Cc1ccccc1OCC(O)CO (stereo not given)
- Potency [6]: inactive
- Potency [4]: inactive
- Potency [5]: inactive

SMILES: O=C(O)c1ccc(S(=O)(=O)N(Cl)Cl)cc1
- Potency [1]: inactive
- Potency [2]: inactive
- Potency [3]: inactive
- Potency [4]: inactive
- Potency [5]: inactive

SMILES: C[N+]1(C)CCC(=C(c2ccccc2)c2ccccc2)CC1
- Potency [1]: inactive
- Potency [2]: 13.8 µM (active)

SMILES: CCOc1ccccc1OCCN[C@H](C)Cc1ccc(OC)c(S(N)(=O)=O)c1
- Potency [1]: inactive
- Potency [2]: 15.5 µM (active)
- Potency [3]: inactive
- Potency [4]: inactive
- Potency [5]: inactive

SMILES: CCc1oc2ccccc2c1C(=O)c1cc(I)c(O)c(I)c1
- Potency [6]: inactive
- outcome [7]: inactive
- outcome [8]: inactive
- Potency [9]: 27.8 µM (active)

SMILES: C[C@]12CCC(=O)C=C1C=C[C@@H]1[C@@H]2CC[C@@]2(C)[C@H]1CC[C@@]21CCC(=O)O1
- Potency [1]: inactive
- Potency [2]: inactive

SMILES: COc1cc(NS(=O)(=O)c2ccc(N)cc2)ncn1
- Potency [1]: inactive
- Potency [2]: inactive
- Potency [3]: inactive

SMILES: CN1CCN(C2=Nc3ccccc3Sc3ccc(Cl)cc32)CC1
- Potency [1]: inactive
- Potency [2]: 15.5 µM (active)
- Potency [3]: inactive

SMILES: NC(=O)C1(N2CCCCC2)CCN(CCCC(=O)c2ccc(F)cc2)CC1
- Potency [1]: inactive
- Potency [2]: 4.36 µM (active)
- Potency [10]: inactive
- Potency [4]: inactive
- Potency [5]: inactive

SMILES: CC(C)n1c(/C=C/[C@@H](O)C[C@@H](O)CC(=O)O)c(-c2ccc(F)cc2)c2ccccc21
- Potency [1]: inactive
- Potency [2]: inactive

SMILES: CCN(CC)CCOC(=O)C(Cc1cccc2ccccc12)CC1CCCO1 (stereo not given)
- Potency [1]: inactive
- Potency [2]: 3.09 µM (active) and 3.38 µM (active)

SMILES: O[C@@H](c1cc(C(F)(F)F)nc2c(C(F)(F)F)cccc12)[C@H]1CCCCN1
- Potency [6]: inactive
- Potency [4]: 7.5 µM (active)
- Potency [5]: 7.5 µM (active)

SMILES: CC(=O)Nc1ccc(OC(=O)c2ccccc2OC(C)=O)cc1
- Potency [1]: inactive
- Potency [2]: 15.5 µM (active)
- Potency [3]: inactive
- Potency [4]: inactive
- Potency [5]: inactive

SMILES: CCCCOC(=O)CC(CC(=O)OCCCC)(OC(C)=O)C(=O)OCCCC
- Potency [1]: inactive
- Potency [2]: inactive
- Potency [3]: 1.74 µM (active)
- Potency [4]: inactive

SMILES: N#CCC(=O)NN
- Potency [1]: inactive
- Potency [2]: inactive
- Potency [3]: inactive
- Potency [4]: inactive

SMILES: CC1(C)OC[C@@H]2O[C@@]3(C(=O)O)OC(C)(C)O[C@H]3[C@@H]2O1
- Potency [1]: inactive
- Potency [2]: inactive
- Potency [10]: inactive

SMILES: C[C@@H](O)[C@H]1C(=O)N2C(C(=O)O)=C([C@H]3CCCO3)S[C@H]12
- Potency [1]: inactive
- Potency [2]: inactive
- Potency [3]: inactive
- Potency [4]: inactive
- Potency [5]: inactive

SMILES: CCN(CC)CCOC(=O)C1(c2ccccc2)CCCC1
- Potency [1]: inactive
- Potency [2]: 2.19 µM (active)
- Potency [3]: inactive
- Potency [4]: inactive
- Potency [5]: inactive

SMILES: CCCCNc1ccc(C(=O)OCCOCCOCCOCCOCCOCCOCCOCCOCCOC)cc1
- Potency [1]: inactive
- Potency [2]: inactive
- Potency [3]: 6.92 µM (active)

SMILES: O=C(c1ccc(F)cc1)C1CCN(CCn2c(=S)[nH]c3ccccc3c2=O)CC1
- Potency [1]: inactive
- Potency [2]: 0.776 µM (active)

SMILES: O=C(O)C1(C(=O)O)CCC1.[NH2-].[NH2-].[Pt+2]
- Potency [1]: inactive
- Potency [2]: 19.5 µM (active)
- Potency [10]: inactive

SMILES: O=C1C(CCS(=O)c2ccccc2)C(=O)N(c2ccccc2)N1c1ccccc1 (stereo not given)
- Potency [1]: inactive
- Potency [2]: inactive

SMILES: CCc1oc2ccccc2c1C(=O)c1cc(Br)c(O)c(Br)c1
- Potency [6]: inactive
- Potency [11]: 39.5 µM (active) and 39.8 µM (active)
- outcome [7]: inactive
- outcome [8]: inactive
- Potency [9]: 27.8 µM (active)
- activity change, negative = inhibition [9]: -17.2% [at 12.7 µM]
- outcome [12]: inactive
- outcome [13]: inactive

SMILES: CCCCCCCCOc1ccc(C(=O)c2ccccc2)c(O)c1
- Potency [1]: inactive
- Potency [2]: inactive
- Potency [3]: inactive
- Potency [4]: inactive
- Potency [5]: inactive

SMILES: CCCCCCCCCCCCSCCOCCO
- Potency [1]: inactive
- Potency [4]: inactive
- Potency [5]: inactive

SMILES: NS(=O)(=O)c1cc2c(cc1Cl)NC(CC1CCCC1)NS2(=O)=O (stereo not given)
- Potency [1]: inactive
- Potency [4]: inactive
- Potency [5]: inactive

SMILES: CCOC(=O)c1ccc(N)cc1
- Potency [2]: inactive

SMILES: O=C(O)Cc1csc(-c2ccc(Cl)cc2)n1
- Potency [1]: inactive
- Potency [2]: inactive
- Potency [3]: inactive
- Potency [4]: inactive
- Potency [5]: inactive

SMILES: CCN(CC)CCNC(=O)c1cc(Br)c(N)cc1OC
- Potency [1]: inactive
- Potency [2]: 6.92 µM (active)
- Potency [4]: inactive
- Potency [5]: inactive

SMILES: NC(=S)N/N=C/c1cccnc1
- Potency [1]: inactive
- Potency [3]: inactive
- Potency [4]: inactive
- Potency [5]: inactive

SMILES: Cc1cccc(C)c1NC(=O)c1ccccc1C(=O)O
- Potency [1]: inactive
- Potency [2]: inactive
- Potency [3]: inactive
- Potency [4]: inactive
- Potency [5]: inactive

SMILES: CC(C)Nc1cccnc1N1CCN(C(=O)c2cc3cc(NS(C)(=O)=O)ccc3[nH]2)CC1
- Potency [1]: inactive
- Potency [2]: 6.92 µM (active)
- Potency [3]: 1.95 µM (active)
- outcome [14]: inactive

SMILES: CCCN(CCC)S(=O)(=O)c1ccc(C(=O)O)cc1
- Potency [1]: inactive
- Potency [2]: inactive
- Potency [3]: inactive
- Potency [4]: inactive
- Potency [5]: inactive
- outcome [14]: inactive

SMILES: FC(F)(F)C(F)(F)C(F)(F)C(F)(F)C(F)(F)C(F)(F)C(F)(F)C(F)(F)Br
- Potency [1]: inactive
- Potency [2]: inactive
- Potency [3]: inactive
- Potency [4]: inactive
- Potency [5]: inactive
